Screening results (PubChem)
Lassa entry: Lassa virus entry inhibition; 18,000 tested, 4.1% active; Potency, µM (titrated, usually from 49.2 µM), for the others: top-dose activity change, negative = inhibition, actives largely listed as inhibitors; Lassa virus pseudotyped entry inhibition, cell-based qHTS; AID 720533
Marburg entry: Marburg virus entry inhibition. AID 720532. Potency, µM (doses to about 49.2 µM), for inactives: at the top dose activity change, negative = inhibition, actives largely listed as inhibitors. Marburg virus pseudotype entry/binding inhibition, cell-based. 18,000 tested, 6.5% active
Numbers without * were called inactive; ? = inconclusive; · = not tested or not shown; ! = not active in a repeat; [ ] = another dose, or the depositor's remark. In the library only some 8% were active in any assay of this set; here they are far more common. Calls come from the whole dose curve; tested in HEK293 cells. % is set by controls: 0 for no effect and ±100 for the full control effect; potency is the fitted concentration of half-maximal effect.

SMILES | Lassa entry | Marburg entry
CC(C)NCC(O)c1ccc(O)c(O)c1 (configuration not stated) | 5% | -16%
O=c1c(-c2ccccc2)c1-c1ccccc1 | 7.1µM* | 14µM*
COC(=O)C1=C(C)N(CCC(C)O)C(=O)N(C(C)=O)C1c1ccccc1 (configuration not stated) | -13%[8.59 µM] | 5%[8.59 µM]
C#C[C@@H]1C=C[C@H](Oc2ccc(OC)cc2)[C@H](CO)O1 | 11%[8.59 µM] | 22%[8.59 µM]
OC[C@H]1O[C@H](C#Cc2ccc(F)cc2F)C=C[C@H]1O | -16%[8.59 µM] | ?
CC(NN)c1ccccc1 (configuration not stated) | -2% | 15%
CC(Oc1cc(-n2cnc3ccc(OCC4CCN(C)CC4)cc32)sc1C(N)=O)c1ccccc1Cl (configuration not stated) | · | 0.63µM*
COC(=O)C(C(C)=O)[C@@H](NC(=O)NCc1ccccc1)c1ccccc1 (some centres not stated) | 15%[8.59 µM] | 25%[8.59 µM]
CN(C)CCC1(c2ccc(Cl)cc2)Cc2ccccc2C(=O)O1 (configuration not stated) | -15% | 35µM*
CCn1c(-c2nonc2N)nc2c(C#CC(C)(C)O)ncc(OC3CCNCC3)c21 | · | 4µM*
COCC=CC1=CC2=CC(=O)C(C)(OC(=O)c3cnc4ccccc4n3)C(=O)C2=CN1CCc1c[nH]c2ccccc12 (configuration not stated) | -11%[8.59 µM] | 22%[8.59 µM]
COC(=O)N(C=Cc1ccc(OC)cc1)CCc1ccc(OC)c(OC)c1 | 1%[8.59 µM] | 3%[8.59 µM]
CC(C)=CCCC1(C)C=Cc2c(O)c3c(c(CC=C(C)C)c2O1)OC12C(CC4CC1C(C)(C)OC2(C/C=C(/C)C(=O)O)C4O)C3=O (configuration not stated) | 10µM* | 3%
COC(=O)CC1C2(C)CC34OC5(C)O[C@@]6(C7/C(=C(/OC)C(C)C)C(=O)OC(c8ccoc8)[C@@]7(C)C(OC(=O)C(C)C)C(OC)[C@]6(O5)[C@@]13C)C(OC)[C@]4(OC)C2OC(C)=O (some centres not stated) | ? | 7.1µM*
C#CCCOC(=O)N1C2=NC3=C(C(=O)N(Cc4ccc5c(c4)OCO5)C3=O)C3N(C)c4ccccc4[C@]23C[C@H]1CO (some centres not stated) | · | -23%[8.59 µM]
O=C(O)CN(CCOCCOCCN(CC(=O)O)CC(=O)O)CC(=O)O | -3% | 24%
COc1ccc(S[C@@H]2C[C@@H](C(=O)Nc3ccc4nccnc4c3)N(C3Cc4ccccc4C3)C2)cc1 | 3.2µM* | -6%
COC(=O)C1=NN=C(C(=O)OC)[C@@]2(C)c3ccccc3NC12 (some centres not stated) | 13%[8.59 µM] | 44%[8.59 µM]
C[C@@H]1CCCN1[C@H]1C[S+](=O)([O-])N[C@H]1COCc1ccccc1 | · | 16%
C=CCN1C(=O)CC[C@@]23C1=NC(C(=O)OC)=C(C(=O)OC)[C@@H]2N(C)c1ccccc13 | 14%[8.59 µM] | 14%[8.59 µM]
CC(=O)OC[C@H]1O[C@@H](ON=C2C[C@@H](O)[C@@H](O)[C@@H]3[C@H]4C(=O)N(Cc5ccccc5)C(=O)[C@@H]4CC[C@@H]23)[C@H](OC(C)=O)[C@@H](OC(C)=O)[C@H]1OC(C)=O | 21%[8.59 µM] | -9%[8.59 µM]
COCOCCn1cc(CN2CCS(=O)(=O)N(Cc3ccc(-c4ccccc4)cc3)C(C)C2=O)nn1 (configuration not stated) | -7% | 10%
C=C1C[C@H]2[C@@H]3C=C(C)C4=CC(=O)CC[C@]4(C)[C@H]3CC[C@]2(C)[C@@]1(OC(C)=O)C(C)=O | ? | 13µM*!
OC[C@H]1O[C@@H](n2cnc3c(NC4CCCC4)nc(Cl)nc32)[C@H](O)[C@@H]1O | -17% | 13%
CC(=O)C1=C(C)N(Cc2ccco2)C(=O)NC1c1ccccc1 (configuration not stated) | 5%[8.59 µM] | -1%[8.59 µM]
SMILES | Lassa entry | Marburg entry
COC(=O)[C@@H]1CC[C@H](C)[C@@H](c2ccc(C)cc2)N1C(=O)c1ccc(C=NOC[C@H]2O[C@H](c3ccccc3)C=C[C@H]2Oc2ccc(OC)cc2)cc1 | -22%[8.59 µM] | -7%[8.59 µM]
N#Cc1cc2c(OCC(O)CN3CCN(C(c4ccccc4)c4ccccc4)CC3)cccc2[nH]1 (configuration not stated) | 16µM* | 8.9µM*
C[C@@H]1CC[C@H]2C(=O)N3[C@@H](CC[C@@H](C)[C@@H]3c3ccc(-c4ccco4)cc3)C(=O)N2[C@@H]1c1ccc(-c2ccco2)cc1 | -1%[8.59 µM] | -2%[8.59 µM]
CCC[C@H]1CN(c2ccc(OC)cc2)C(=O)[C@H]1CC(=O)NC | -14% | ?
Cc1ccc(-c2ccc(C(=O)NCc3ccc(Cl)cc3)o2)c2ccccc12 | ? | -9%
CC[C@H](C)[C@H](NC(=O)[C@H](Cc1ccc(O)cc1)NC(=O)[C@@H]1CCCN1C(=O)[C@@H](NC(=O)[C@@H](N)CCCCN)[C@@H](C)CC)C(=O)N[C@@H](CC(C)C)C(=O)O | -10% | 18%
COc1ccc(/C=C/C(=O)O)cc1OC | 35% | 11%
CO[C@@H]1c2cc(F)ccc2C(=CCCOC(=O)CC=Cc2ccccc2)[C@H]1C | -5%[8.59 µM] | -24%[8.59 µM]
CC1=C[C@@H](C)OC2(C1)C(=O)N(Cc1ccc(Br)cc1)c1cccc(Br)c12 (some centres not stated) | -2%[8.59 µM] | 4%[8.59 µM]
CC(=O)OC1C[C@@]2(C)C(c3ccoc3)C[C@H]3O[C@@]32[C@@]2(C)C(=O)C(O)=C3C(C)(C)C(=O)C=C[C@]3(C)C12 (some centres not stated) | ? | 2.5µM*
COC(=O)CC=C[C@@H](C)[C@H](OC)c1cc(OC)ccc1Br | -2%[8.59 µM] | 3%[8.59 µM]
C[C@@H](C1=C(CCN(C)C)Cc2ccccc21)c1ccccn1 | ? | 18µM*
O[C@H](CCCN1CCN(c2ncc(F)cn2)CC1)c1ccc(F)cc1 | 0% | -26%
CCOC(=O)C1=C(C)NC(C)=C(C(=O)OC)C1c1cccc([N+](=O)[O-])c1 (configuration not stated) | ? | 14µM*!
Nc1nc(Cl)nc2c1ncn2C1OC(CO)C(O)C1F (configuration not stated) | 2.5µM* | 2.8µM*
CCCCCC(=O)N1C[C@H](O)[C@@H](n2cc(C3CC3)nn2)C[C@H]1c1ccc(Cl)cc1 | 0% | -8%
COC(=O)C1(O)CC2OC1(C)n1c3ccccc3c3c4c(c5c6ccccc6n2c5c31)C(=O)NC4 (configuration not stated) | ? | 4µM*
COc1cccc([C@@H]2Oc3ccc(OC)cc3[C@H](O)[C@@H]2O)c1 | -20%[8.59 µM] | -7%[8.59 µM]
COc1ccc([C@]23Cc4ccccc4[C@H](O2)C2=C(CCCC2=O)O3)cc1 | -4%[8.59 µM] | 57%[8.59 µM]
CC1(C)O[C@H]2O[C@H]([C@H](O)CON=C3[C@H]4CCn5c(=O)n(-c6ccccc6)c(=O)n5[C@@H]4[C@H](O)[C@@H]4O[C@H]34)[C@H](O)[C@@H]2O1 | 20%[8.59 µM] | 39%[8.59 µM]
C=CCOC(=O)N[C@@H](c1cccc(OC)c1)[C@@H](C)C=CCC(=O)O | 14%[8.59 µM] | 7%[8.59 µM]
C=CCOC(=O)N[C@H](c1cccc(OC)c1)[C@H](C)C=CCC(=O)OC | · | 15%[8.59 µM]
OC[C@H]1O[C@@H](n2cnc3cncnc32)[C@H](O)[C@@H]1O | 7.9µM* | 3.2µM*
C[C@H]1CN(c2ccc(Br)cc2)C(=O)[C@H]1CC(=O)Nc1ccccc1 | 9% | 24%
C[C@H](CO)NS(=O)(=O)c1cc(Cl)ccc1F | 9% | 19%
CCCCCCCC/C=C\CCCCCCCC(=O)N[C@H](CO)Cc1ccc(O)cc1 | 14µM* | ?
C=C(C)C(=O)OC[C@H]1CN2[C@H](c3ccc(Br)cc3)[C@H](C)CC[C@H]2C(=O)O1 | -6%[8.59 µM] | ?
CCOc1ccc(C(=O)OCCN(CC)CC)cc1 | -11% | -7%
COC[C@H]([C@@H](O)[C@@H](O)C(=O)NCC[C@@H](C)c1nc(/C=C/C[C@H]2OC3(C[C@H](O)[C@H]2C)OC([C@@H](C[C@@H](O)[C@@H](C)[C@@H](O)[C@@H](C)/C=C(C)/C(C)=C/C=C/C(C)=C\C#N)OC)[C@@H](OP(=O)(O)O)C3(C)C)co1)N(C)C (some centres not stated) | 71µM* | 0.11µM*
CC=CC(=O)C[C@H]1CC[C@@H](C)[C@@H](CCO)O1 | 0%[8.59 µM] | 33%[8.59 µM]
